# Source: PubChem BioAssay (EPA / NIEHS)
# Where “and” joins values, the source holds several entries; their conditions need not be identical. Equal values may be shown once. Inconclusive results are not listed. More than one record can exist for a structure, and the calls need not agree. Calls of active or inactive are those of the source. How the source made its calls, unless noted: active means hit-call score of the fitted dose curve at least 0.9, where 1 is the maximum; inactive means score below 0.9.
# How the values were obtained:
# [1] = BSK_3C_VCAM1: BioMAP Diversity Plus: 3C Assay for Vascular cell adhesion molecule 1 (VCAM1) Biomarker Activity (AID 2282999); details: BioMAP 3C HUVEC, VCAM1 ELISA, cytokine-stimulated; actives raise or lower the signal
# In short: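 Human umbilical vein endothelial cells were dosed with compound for 24 h, after which cell-surface VCAM-1 was quantified by ELISA. Bidirectional curve fitting used DMSO as negative control and activity baseline.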
# [2] = BSK_4H_Eotaxin3: BioMAP Diversity Plus: 4H Assay for Eotaxin 3 Biomarker Activity (AID 2283000); details: primary human endothelial cells (HUVEC); actives raise or lower the signal;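 on outcome: CCL26 protein level quantified by ELISA in parallel with SRB cytotoxicity check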
# In short: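 Endothelial primary cells (human umbilical vein) exposed to compound for 24 h. ELISA detection of Eotaxin-3.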
# [3] = target: human Peroxisome Proliferator-activated Receptor alpha (PPARa), PPARA (gene 5465) (UniProt Q07869); assay: ATG_PPARa_TRANS: Attagene TRANS-FACTORIAL HepG2 Assay for human Peroxisome Proliferator-activated Receptor alpha (PPARa) (AID 2283001; active means hit-call score of the fitted dose curve at least 0.9, where 1 is the maximum)
# In short: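 Gain-of-signal endpoint: reporter mRNA induction relative to DMSO, detected by fluorescent RT-PCR and capillary electrophoresis. HepG2 cells transiently carried GAL4-UAS-driven reporter units plus NR-Gal4 fusion; exposure lasted 24 h.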
# [4] = target: human Peroxisome Proliferator-activated Receptor delta (PPARd), PPARD (gene 5467) (UniProt Q03181); assay: ATG_PPARd_TRANS: Attagene TRANS-FACTORIAL HepG2 Assay for human Peroxisome Proliferator-activated Receptor delta (PPARd) (AID 2283002; active means hit-call score of the fitted dose curve at least 0.9, where 1 is the maximum)
# In short: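 Multiplexed trans-activation format: HepG2 liver cells expressing exogenous NR-Gal4 chimeras and GAL4-UAS reporters were exposed for 24 h. Reporter mRNA was detected by RT-PCR with capillary electrophoresis fluorescence; activity fitted as gain of signal relative to DMSO.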
# [5] = read-out: Intercellular Adhesion Molecule 1 (ICAM1), ICAM1 (gene 3383); assay: BSK_3C_ICAM1: BioMAP Diversity Plus: 3C Assay for Intercellular Adhesion Molecule 1 (ICAM1) Biomarker Activity (AID 2283003); details: primary human endothelial cells (HUVEC); actives raise or lower the signal
# In short: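 ICAM-1 levels measured by ELISA after HUVEC cultures in the 3C system had been dosed for 24 h. Gain or loss of signal relative to DMSO was fitted in both directions.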
# [6] = target: human Retinoic Acid Receptor beta (RARb), RARB (gene 5915) (UniProt P10826); assay: ATG_RARb_TRANS: Attagene TRANS-FACTORIAL HepG2 Assay for human Retinoic Acid Receptor beta (AID 2283004; active means hit-call score of the fitted dose curve at least 0.9, where 1 is the maximum)
# In short: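 HepG2, transient MRTU transfection, NR–Gal4 chimera, 24 h treatment; RT-PCR plus CE fluorescence detection of reporter mRNA; gain of signal vs DMSO.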
# [7] = target: Retinoic acid receptor alpha (Homo sapiens) (UniProt P10276); assay: ATG_RARa_TRANS: Attagene TRANS-FACTORIAL HepG2 Assay for human Retinoic Acid Receptor alpha (RARa) (AID 2283005; active means hit-call score of the fitted dose curve at least 0.9, where 1 is the maximum;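 on AC50: potency for increased reporter signal meaning RARa activation over DMSO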)
# In short: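 HepG2 cells transiently transfected with multiple reporter units expressing chimeric RARα-GAL4 fusion, with GAL4-UAS-driven reporters. After 24 h compound exposure, reporter mRNA induction quantified by RT-PCR and capillary electrophoresis with fluorescent labeling; gain-of-signal fitted relative to DMSO control.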
# [8] = BSK_3C_Proliferation: Cell Proliferation Assessment in the BioMAP Diversity Plus: 3C Assay (AID 2283006); details: primary human endothelial cells (HUVEC);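 on AC50: potency may reflect either rise or fall in cell number versus DMSO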
# In short: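 Read-out is total protein by SRB absorbance at 560 nm, taken as a proxy for relative cell number. Primary human umbilical vein endothelium cultured below confluence was dosed for 48 h, TCA-fixed and SRB-stained; curves were fitted bidirectionally versus DMSO.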
# [9] = target: Nuclear receptor subfamily 1 group I member 2 (Homo sapiens) (UniProt O75469); assay: ATG_PXR_TRANS: Attagene TRANS-FACTORIAL HepG2 Assay for human Pregnane X Receptor (PXR) (AID 2283008; active means hit-call score of the fitted dose curve at least 0.9, where 1 is the maximum)
# In short: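 Fluorescence intensity of FAM-labelled, HpaI-digested reporter amplicons, separated by capillary electrophoresis, quantifies induction. HepG2 cells with PXR-Gal4 trans-reporter system were exposed 24 h; DMSO defines baseline.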
# [10] = target: Peroxisome proliferator-activated receptor gamma (Homo sapiens) (UniProt P37231); assay: ATG_PPARg_TRANS: Attagene TRANS-FACTORIAL HepG2 Assay for human Peroxisome Proliferator-activated Receptor-gamma (PPARg) (AID 2283007; active means hit-call score of the fitted dose curve at least 0.9, where 1 is the maximum)
# In short: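 Gain-of-signal endpoint relative to DMSO, derived from reporter mRNA levels quantified by RT-PCR and capillary electrophoresis. Cells were HepG2 transiently expressing a chimeric NR-Gal4 construct with GAL4-UAS reporters, exposed to chemicals for 24 h.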
# Peroxisome proliferator-activated receptor gamma (Homo sapiens), sequence (P37231 whole entry, looked up, the tested form may be a part): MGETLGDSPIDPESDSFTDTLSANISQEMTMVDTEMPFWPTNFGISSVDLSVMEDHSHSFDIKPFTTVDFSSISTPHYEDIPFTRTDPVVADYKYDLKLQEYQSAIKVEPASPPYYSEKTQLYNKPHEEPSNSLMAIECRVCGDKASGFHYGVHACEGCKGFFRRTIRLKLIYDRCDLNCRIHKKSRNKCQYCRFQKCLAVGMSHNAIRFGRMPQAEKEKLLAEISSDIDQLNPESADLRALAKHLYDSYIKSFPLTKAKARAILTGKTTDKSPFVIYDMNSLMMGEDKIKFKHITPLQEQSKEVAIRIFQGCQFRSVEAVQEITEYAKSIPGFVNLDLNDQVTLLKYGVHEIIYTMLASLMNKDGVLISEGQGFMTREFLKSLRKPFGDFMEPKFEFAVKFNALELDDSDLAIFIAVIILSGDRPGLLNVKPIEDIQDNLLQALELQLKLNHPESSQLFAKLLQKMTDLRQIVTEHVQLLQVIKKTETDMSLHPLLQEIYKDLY
# human Peroxisome Proliferator-activated Receptor alpha (PPARa), PPARA (gene 5465), sequence (Q07869 whole entry, looked up, the tested form may be a part): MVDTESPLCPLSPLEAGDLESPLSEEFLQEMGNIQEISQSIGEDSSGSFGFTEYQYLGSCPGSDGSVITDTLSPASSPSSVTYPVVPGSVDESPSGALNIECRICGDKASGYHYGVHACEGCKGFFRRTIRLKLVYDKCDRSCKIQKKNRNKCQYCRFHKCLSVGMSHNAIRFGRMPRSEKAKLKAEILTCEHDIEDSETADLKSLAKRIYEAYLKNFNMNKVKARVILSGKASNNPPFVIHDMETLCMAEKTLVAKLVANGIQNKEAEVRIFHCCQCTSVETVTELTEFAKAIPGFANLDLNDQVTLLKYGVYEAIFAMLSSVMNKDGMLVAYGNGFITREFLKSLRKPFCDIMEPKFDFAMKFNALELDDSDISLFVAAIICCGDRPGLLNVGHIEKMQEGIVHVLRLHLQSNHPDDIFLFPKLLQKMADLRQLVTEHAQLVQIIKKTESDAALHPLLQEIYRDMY
# human Retinoic Acid Receptor beta (RARb), RARB (gene 5915), sequence (P10826 whole entry, looked up, the tested form may be a part): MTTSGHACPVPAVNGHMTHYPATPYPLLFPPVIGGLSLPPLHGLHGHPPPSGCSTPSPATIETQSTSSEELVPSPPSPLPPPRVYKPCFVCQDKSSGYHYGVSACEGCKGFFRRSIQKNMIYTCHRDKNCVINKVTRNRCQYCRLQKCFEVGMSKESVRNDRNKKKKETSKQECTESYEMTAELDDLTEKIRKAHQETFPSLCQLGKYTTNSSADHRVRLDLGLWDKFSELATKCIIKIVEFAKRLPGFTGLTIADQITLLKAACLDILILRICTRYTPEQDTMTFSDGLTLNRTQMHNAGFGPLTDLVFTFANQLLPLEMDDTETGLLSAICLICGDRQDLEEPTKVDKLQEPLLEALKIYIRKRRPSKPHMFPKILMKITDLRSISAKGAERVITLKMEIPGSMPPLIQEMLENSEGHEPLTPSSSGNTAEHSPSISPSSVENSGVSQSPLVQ
# human Peroxisome Proliferator-activated Receptor delta (PPARd), PPARD (gene 5467), sequence (Q03181 whole entry, looked up, the tested form may be a part): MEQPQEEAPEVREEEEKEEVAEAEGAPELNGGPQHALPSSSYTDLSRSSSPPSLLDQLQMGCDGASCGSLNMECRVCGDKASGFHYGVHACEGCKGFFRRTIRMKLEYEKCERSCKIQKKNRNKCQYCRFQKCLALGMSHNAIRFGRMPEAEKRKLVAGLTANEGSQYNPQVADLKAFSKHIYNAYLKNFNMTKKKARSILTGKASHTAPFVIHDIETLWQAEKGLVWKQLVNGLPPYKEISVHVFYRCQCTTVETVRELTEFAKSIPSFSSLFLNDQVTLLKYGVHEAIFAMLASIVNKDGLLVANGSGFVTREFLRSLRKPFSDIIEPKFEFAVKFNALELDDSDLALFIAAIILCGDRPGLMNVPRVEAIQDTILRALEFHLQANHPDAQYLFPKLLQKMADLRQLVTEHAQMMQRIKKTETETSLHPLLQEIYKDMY
# Nuclear receptor subfamily 1 group I member 2 (Homo sapiens), sequence (O75469 whole entry, looked up, the tested form may be a part): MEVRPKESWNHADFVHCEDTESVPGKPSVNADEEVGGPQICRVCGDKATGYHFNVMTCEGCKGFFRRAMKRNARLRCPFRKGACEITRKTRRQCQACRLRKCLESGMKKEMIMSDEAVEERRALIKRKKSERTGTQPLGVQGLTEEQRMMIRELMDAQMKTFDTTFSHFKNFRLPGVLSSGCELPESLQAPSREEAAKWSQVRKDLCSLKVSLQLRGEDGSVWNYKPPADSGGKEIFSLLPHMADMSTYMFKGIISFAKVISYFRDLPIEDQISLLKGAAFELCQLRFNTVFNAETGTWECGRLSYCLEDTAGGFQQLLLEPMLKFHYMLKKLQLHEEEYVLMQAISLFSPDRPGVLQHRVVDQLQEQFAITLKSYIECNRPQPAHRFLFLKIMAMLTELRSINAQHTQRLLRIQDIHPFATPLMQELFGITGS
# Retinoic acid receptor alpha (Homo sapiens), sequence (P10276 whole entry, looked up, the tested form may be a part): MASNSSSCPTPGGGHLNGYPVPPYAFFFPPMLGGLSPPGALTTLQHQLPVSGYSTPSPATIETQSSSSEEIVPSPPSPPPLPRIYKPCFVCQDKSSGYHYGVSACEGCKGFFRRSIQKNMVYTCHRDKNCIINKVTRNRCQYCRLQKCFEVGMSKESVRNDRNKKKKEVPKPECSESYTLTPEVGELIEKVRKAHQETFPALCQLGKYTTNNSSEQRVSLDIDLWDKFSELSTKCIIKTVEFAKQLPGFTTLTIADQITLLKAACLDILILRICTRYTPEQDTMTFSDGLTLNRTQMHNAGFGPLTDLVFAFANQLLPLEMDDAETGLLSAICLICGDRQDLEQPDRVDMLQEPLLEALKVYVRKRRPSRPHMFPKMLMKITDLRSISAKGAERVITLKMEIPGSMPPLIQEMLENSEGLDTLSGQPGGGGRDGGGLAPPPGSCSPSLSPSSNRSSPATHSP
smiles,measurement,setting,value
ClC1C(Cl)C(Cl)C(Cl)C(Cl)C1Cl (stereo not drawn),AC50,[1],30.1 µM (active)
same,outcome,[1],inactive
same,AC50,[2],32.5 µM (active)
same,outcome,[2],inactive
same,outcome,[3],inactive
same,outcome,[4],inactive
same,AC50,[5],28 µM (active)
same,outcome,[5],inactive
same,outcome,[6],inactive
same,AC50,[7],20.6 µM (active) and 6.26 µM (active) and 37.2 µM (active)
same,outcome,[7],inactive
same,AC50,[8],29.2 µM (active) and 28 µM (active)
same,outcome,[8],inactive
O=C(O)COc1ccc(Cl)cc1Cl,outcome,[1],inactive
same,outcome,[2],inactive
same,outcome,[3],inactive
same,outcome,[4],inactive
same,outcome,[5],inactive
same,outcome,[8],inactive
same,outcome,[9],inactive
Cc1cc(C)nc(NC(=O)NS(=O)(=O)c2ccccc2C(=O)OC2COC2)n1,outcome,[1],inactive
same,outcome,[2],inactive
same,outcome,[5],inactive
same,outcome,[6],inactive
same,outcome,[8],inactive
same,outcome,[9],inactive
CCOC1Oc2ccc(OS(C)(=O)=O)cc2C1(C)C (stereo not drawn),outcome,[1],inactive
same,outcome,[2],inactive
same,outcome,[4],inactive
same,outcome,[5],inactive
same,outcome,[6],inactive
same,outcome,[7],inactive
same,outcome,[8],inactive
same,AC50,[9],29.6 µM (active)
CC1(C)C(C=C(Cl)Cl)C1C(=O)OC(C#N)c1ccc(F)c(Oc2ccccc2)c1 (stereo not drawn),outcome,[1],inactive
same,outcome,[2],inactive
same,outcome,[5],inactive
same,outcome,[6],inactive
same,outcome,[7],inactive
same,AC50,[8],10.2 µM (active)
same,AC50,[9],21.6 µM (active)
O=[N+]([O-])c1c(Cl)c(Cl)c(Cl)c(Cl)c1Cl,AC50,[1],21.4 µM (active)
same,outcome,[2],inactive
same,outcome,[4],inactive
same,outcome,[5],inactive
same,outcome,[6],inactive
same,outcome,[7],inactive
same,AC50,[8],30.1 µM (active)
same,outcome,[9],inactive
CC[C@H](C)[C@H]1O[C@]2(C=C[C@@H]1C)C[C@@H]1C[C@@H](C/C=C(\C)[C@@H](O[C@H]3C[C@H](OC)[C@@H](O[C@H]4C[C@H](OC)[C@@H](O)[C@H](C)O4)[C@H](C)O3)[C@@H](C)/C=C/C=C3\CO[C@@H]4[C@H](O)C(C)=C[C@@H](C(=O)O1)[C@]34O)O2 (tested in a mixture with another compound),AC50,[1],9.38 µM (active)
same,AC50,[2],9.57 µM (active)
same,AC50,[5],12.4 µM (active)
same,outcome,[6],inactive
same,outcome,[7],inactive
same,AC50,[8],4.78 µM (active)
COC(=O)c1ccccc1S(=O)(=O)NC(=O)N(C)c1nc(C)nc(OC)n1,outcome,[1],inactive
same,outcome,[2],inactive
same,outcome,[4],inactive
same,outcome,[5],inactive
same,outcome,[8],inactive
same,outcome,[9],inactive
O=C1c2ccccc2C(=O)N1SC(Cl)(Cl)Cl,outcome,[1],inactive
same,outcome,[2],inactive
same,outcome,[5],inactive
same,outcome,[6],inactive
same,outcome,[7],inactive
same,outcome,[8],inactive
same,outcome,[9],inactive
C[C@H]1[C@H](c2ccc(Cl)cc2)SC(=O)N1C(=O)NC1CCCCC1,outcome,[1],inactive
same,outcome,[2],inactive
same,outcome,[5],inactive
same,outcome,[6],inactive
same,outcome,[7],inactive
same,AC50,[8],13.1 µM (active)
same,AC50,[10],16 µM (active)
same,outcome,[9],inactive
CCOCN(C(=O)CCl)c1c(C)cccc1CC,AC50,[1],14.3 µM (active)
same,AC50,[2],35.3 µM (active)
same,outcome,[3],inactive
same,outcome,[5],inactive
same,outcome,[7],inactive
same,AC50,[8],15.5 µM (active)
same,outcome,[9],inactive
CC(C)(C)C(O)/C(=C\c1ccc(Cl)cc1Cl)n1cncn1 (stereo not drawn),AC50,[1],25.3 µM (active)
same,AC50,[2],30.4 µM (active)
same,outcome,[4],inactive
same,outcome,[5],inactive
same,outcome,[6],inactive
same,AC50,[8],26.3 µM (active)
same,outcome,[9],inactive
CCN(CC)C(=O)SCc1ccc(Cl)cc1,outcome,[1],inactive
same,outcome,[2],inactive
same,outcome,[3],inactive
same,outcome,[5],inactive
same,outcome,[6],inactive
same,outcome,[8],inactive
same,outcome,[9],inactive
[2H]C1([2H])[n+]2ccccc2-c2cccc[n+]2C1([2H])[2H],outcome,[1],inactive
same,outcome,[2],inactive
same,outcome,[5],inactive
same,AC50,[8],31.7 µM (active)
CNC(=O)/C=C(\C)OP(=O)(OC)OC,outcome,[1],inactive
same,outcome,[2],inactive
same,outcome,[3],inactive
same,outcome,[5],inactive
same,outcome,[8],inactive
same,outcome,[9],inactive
CC(C)N(C(=O)COc1nnc(C(F)(F)F)s1)c1ccc(F)cc1,outcome,[1],inactive
same,outcome,[2],inactive
same,outcome,[4],inactive
same,outcome,[5],inactive
same,outcome,[8],inactive
same,AC50,[9],10.7 µM (active)
Clc1ccccc1-c1nnc(-c2ccccc2Cl)nn1,outcome,[1],inactive
same,outcome,[2],inactive
same,outcome,[4],inactive
same,outcome,[5],inactive
same,outcome,[7],inactive
same,AC50,[8],11.7 µM (active)
same,outcome,[9],inactive
O=C(NC(=O)c1c(F)cccc1F)Nc1ccc(OC(F)(F)C(F)OC(F)(F)F)c(Cl)c1 (stereo not drawn),outcome,[1],inactive
same,outcome,[2],inactive
same,outcome,[4],inactive
same,outcome,[5],inactive
same,outcome,[8],inactive
same,outcome,[10],inactive
CCC(C)(C)C(=O)OC1=C(c2ccc(Cl)cc2Cl)C(=O)OC12CCCCC2,AC50,[1],24.7 µM (active)
same,AC50,[2],32.3 µM (active)
same,outcome,[3],inactive
same,AC50,[5],32.6 µM (active)
same,outcome,[6],inactive
same,AC50,[8],29.2 µM (active)
same,outcome,[10],inactive
OCCOc1ccccc1,outcome,[1],inactive
same,outcome,[2],inactive
same,outcome,[3],inactive
same,outcome,[5],inactive
same,outcome,[7],inactive
same,outcome,[8],inactive
same,outcome,[9],inactive
CNC(=O)Oc1ccccc1OC(C)C,outcome,[1],inactive
same,outcome,[2],inactive
same,outcome,[3],inactive
same,outcome,[5],inactive
same,outcome,[6],inactive
same,outcome,[8],inactive
same,outcome,[10],inactive
same,outcome,[9],inactive
Cc1[nH]c(=O)n(C(C)(C)C)c(=O)c1Cl,outcome,[1],inactive
same,AC50,[2],11.7 µM (active)
same,outcome,[5],inactive
same,outcome,[6],inactive
same,outcome,[7],inactive
same,outcome,[8],inactive
same,outcome,[10],inactive
same,outcome,[9],inactive
O=[N+]([O-])/N=C1\NCCN1Cc1ccc(Cl)nc1,outcome,[1],inactive
same,outcome,[2],inactive
same,outcome,[5],inactive
same,outcome,[6],inactive
same,outcome,[7],inactive
same,outcome,[8],inactive
same,AC50,[9],90.7 µM (active)
CCC(C)(NC(=O)c1cc(Cl)c(C)c(Cl)c1)C(=O)CCl (stereo not drawn),AC50,[1],9.51 µM (active)
same,AC50,[2],9.74 µM (active)
same,outcome,[4],inactive
same,AC50,[5],26.6 µM (active)
same,outcome,[6],inactive
same,AC50,[8],5.47 µM (active)
same,outcome,[9],inactive
O=C(Nc1ccccc1)Nc1cnns1,outcome,[1],inactive
same,outcome,[2],inactive
same,outcome,[4],inactive
same,outcome,[5],inactive
same,outcome,[6],inactive
same,outcome,[7],inactive
same,AC50,[8],20 µM (active)
same,outcome,[9],inactive
CCc1ccc(C(=O)NN(C(=O)c2cc(C)cc(C)c2)C(C)(C)C)cc1,outcome,[1],inactive
same,outcome,[2],inactive
same,outcome,[5],inactive
same,outcome,[6],inactive
same,outcome,[7],inactive
same,outcome,[8],inactive
same,outcome,[9],inactive
COP(=O)(OC)OC=C(Cl)Cl,outcome,[1],inactive
same,outcome,[2],inactive
same,outcome,[4],inactive
same,outcome,[5],inactive
same,AC50,[8],17.6 µM (active)
same,outcome,[9],inactive
CCCN(CCC)c1c([N+](=O)[O-])cc(C(F)(F)F)cc1[N+](=O)[O-],outcome,[1],inactive
same,AC50,[2],33 µM (active)
same,outcome,[5],inactive
same,AC50,[8],29.1 µM (active)
same,AC50,[9],10.6 µM (active)
O=S1OCC2C(CO1)C1(Cl)C(Cl)=C(Cl)C2(Cl)C1(Cl)Cl (stereo not drawn),AC50,[1],30.3 µM (active)
same,AC50,[2],30.9 µM (active)
same,outcome,[3],inactive
same,AC50,[5],33.9 µM (active)
same,outcome,[7],inactive
same,AC50,[8],24.5 µM (active)
same,outcome,[9],inactive
